From the supplement of paper PMC4166925
± gives the standard deviation of the averaged measurements. The full ranking holds about 33,000 sequences; the median of “E-score (dimensionless, -0.5 to 0.5)” is about -0.046, and the highest 2% start at about 0.36. The entries come from a sample that favours the highest values as a whole.

tested on: T1, SpTbr T-box DNA-binding domain (GST fusion); assay: PBM E-score of 8-mer (E-score (dimensionless, -0.5 to 0.5)); Tbr is Tbrain of the sea star Patiria miniata (Pm) or the sea urchin Strongylocentrotus purpuratus (Sp); higher = stronger binding preference; conditions: the construct has about 5 more residues each side
T1 sequence: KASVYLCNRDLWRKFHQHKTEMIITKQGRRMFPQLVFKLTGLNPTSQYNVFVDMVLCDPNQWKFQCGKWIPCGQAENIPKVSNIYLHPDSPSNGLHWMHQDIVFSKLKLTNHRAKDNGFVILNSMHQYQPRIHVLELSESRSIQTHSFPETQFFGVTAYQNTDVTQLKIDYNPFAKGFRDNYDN
Description: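 Universal protein-binding microarray (Agilent AMADID 016060, 60-bp probes with a 35-bp variable region) incubated with 200 nM GST-fused Strongylocentrotus purpuratus Tbr T-box DNA-binding domain (residues 362-554) in PBS pH 7.5. Scored for every ungapped 8-mer (given with its reverse complement) as E-score (range -0.5 to 0.5; >0.45 counts as bound) and Z-score of median probe intensity. Two replicate arrays (datasets 1 and 2).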
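Further: protein at 200 nM in PBS on universal double-stranded arrays.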

Row | Sequence | PBM E-score of 8-mer
1 | GACCTTCC | -0.00679 ± 0.036
2 | CAGCGCAA | -0.0911 ± 0.0026
3 | GACAACAA | 0.215 ± 0.015
4 | CTTTCACC | 0.0179 ± 0.03
5 | CTTACACC | 0.392 ± 0.025
6 | AGTCACAC | 0.457 ± 0.0049
7 | AGTGACAC | 0.435 ± 0.0092
8 | GTTGCGAA | 0.393 ± 0.0099
9 | AACACGTG | 0.36 ± 0.008
10 | GGGTGCAA | 0.271 ± 0.017
11 | CACTAGCG | 0.139 ± 0.072
12 | CCTCACCA | 0.197 ± 0.025
13 | ACACGTGT | 0.395 ± 0.0082
14 | CATCGCGC | 0.259 ± 0.032
15 | ACGGTTAC | -0.0916 ± 0.0079
16 | GGTCGCGA | 0.335 ± 0.017
17 | AGACCTGA | -0.094 ± 0.0078
18 | CAGAGCTC | -0.265 ± 0.01
19 | CGTGTTTA | 0.123 ± 0.047
20 | ATTTAAAT | -0.06656 ± 0.00039
21 | CCAAGAGG | 0.12 ± 0.0026
22 | AGCGAAAG | -0.123 ± 0.022
23 | CAGTTCTC | 0.143 ± 0.053
24 | ATTAACAC | 0.45 ± 0.015
25 | CGAAGTAC | -0.169 ± 0.067

Row | Sequence | PBM E-score of 8-mer
26 | GTGTGCTA | 0.268 ± 0.025
27 | AACCCGTT | -0.0209 ± 0.077
28 | AGTTTCAT | -0.233 ± 0.01
29 | CTGTGGGA | 0.105 ± 0.057
30 | AAACATTG | 0.0255 ± 0.053
31 | CCGACCCG | -0.073 ± 0.13
32 | GGTCGATA | 0.0927 ± 0.012
33 | GAATCAGC | -0.196 ± 0.017
34 | AAGGGAAA | -0.289 ± 0.05
35 | ACCTGTGA | 0.3985 ± 0.0028
36 | GCTAGAAC | 0.0971 ± 0.024
37 | GGAGGTGA | 0.374 ± 0.035
38 | CTGCGACA | 0.198 ± 0.036
39 | CTTTGACA | 0.174 ± 0.035
40 | TATATGCA | -0.113 ± 0.014
41 | AGGGGGAT | -0.262 ± 0.033
42 | CAATCCTA | -0.0316 ± 0.041
43 | CACACTCA | 0.407 ± 0.0072
44 | AACACTTC | 0.407 ± 0.0093
45 | ATTCTGTC | 0.04 ± 0.016
46 | TACTCACA | 0.371 ± 0.0028
47 | ACACATAT | 0.407 ± 0.0072
48 | AGGCATTG | -0.17 ± 0.042
49 | GCACCCTA | 0.118 ± 0.032
50 | ACAAAGGT | 0.119 ± 0.0064

Row | Sequence | PBM E-score of 8-mer
51 | CCCGACAC | 0.367 ± 0.017
52 | GGAATGCC | -0.187 ± 0.06
53 | ATGTAAAC | 0.0731 ± 0.026
54 | AGTTAACA | 0.334 ± 0.023
55 | ATTGACAA | 0.298 ± 0.026
56 | ACGCGCGC | 0.189 ± 0.056
57 | ACCTGTAC | -0.148 ± 0.024
58 | AAGGGTGG | 0.146 ± 0.028
59 | GCTGCCAA | 0.0847 ± 0.029
60 | CGATCAGC | 0.0172 ± 0.057
61 | ATGTTTTG | 0.00867 ± 0.052
62 | ACGCGAGT | 0.107 ± 0.072
63 | CTAACACA | 0.354 ± 0.0043
64 | GCAGTGCC | -0.102 ± 0.027
65 | CACGCCCC | 0.24 ± 0.013
66 | ACGAAAGA | -0.0823 ± 0.0021
67 | CGTTAACC | 0.113 ± 0.07
68 | GGCACCTA | 0.382 ± 0.015
69 | CTAAACCA | -0.0751 ± 0.046
70 | AGTCGCAG | 0.0537 ± 0.061
71 | ATTTCGCC | -0.0532 ± 0.044
72 | AACTGCTC | 0.00139 ± 0.031
73 | CGGCCCAG | -0.2798 ± 0.0014
74 | AAGGTCAC | 0.164 ± 0.036
75 | GCAGGTGA | 0.414 ± 0.011

Row | Sequence | PBM E-score of 8-mer
76 | GGTCAACA | 0.114 ± 0.02
77 | GCCACACC | 0.421 ± 0.036
78 | CATGTGAG | 0.137 ± 0.0055
79 | CTACCGAG | -0.07 ± 0.013
80 | CCACACAA | 0.0877 ± 0.025
81 | CACTCACA | 0.377 ± 0.017
82 | GGTCGCAC | 0.365 ± 0.046
83 | ACGTGTCA | 0.458 ± 0.0068
84 | CACACTGC | 0.175 ± 0.0027
85 | AGCACTCA | 0.079 ± 0.03
86 | AGACACCT | 0.4345 ± 0.003
87 | AAGGGTAG | -0.0117 ± 0.11
88 | AGGAGGTA | -0.0388 ± 0.051
89 | CGAGGTCC | -0.207 ± 0.017
90 | AGGTGATG | 0.3942 ± 0.0033
91 | CTGCCAAG | 0.105 ± 0.03
92 | CTGTGAAC | 0.4126 ± 0.00049
93 | ACGTGAAC | 0.126 ± 0.031
94 | ACCCCTCT | -0.063 ± 0.085
95 | AAGTGTGT | 0.331 ± 0.0059
96 | AATCTTCC | -0.133 ± 0.036
97 | CATAACAC | 0.405 ± 0.028
98 | CGTAGGAA | -0.00351 ± 0.079
99 | ACACCTTG | 0.4831 ± 0.0013
100 | AACTTCAC | 0.147 ± 0.036

Row | Sequence | PBM E-score of 8-mer
101 | ACCTGCCT | 0.00297 ± 0.084
102 | CACCACAC | 0.3556 ± 0.0015
103 | GATCACAA | 0.251 ± 0.0097
104 | CATGAATC | 0.0324 ± 0.072
105 | CTTCTCAA | 0.0891 ± 0.045
106 | GAACAAAA | -0.0265 ± 0.017
107 | AGCGTGAC | 0.3372 ± 0.0013
108 | AGTTGCGC | 0.13 ± 0.063
109 | ACTGGACC | -0.203 ± 0.069
110 | ATACCTCC | -0.0183 ± 0.066
111 | AGGCCATA | -0.0266 ± 0.0079
112 | ATGCCCAT | -0.184 ± 0.01
113 | ACACCTCC | 0.4854 ± 0.0043
114 | ACGTGAGG | 0.196 ± 0.024
115 | CGCTCACA | 0.263 ± 0.015
116 | GATCGCGC | 0.352 ± 0.025
117 | ATTACACC | 0.358 ± 0.057
118 | ACGGTGTG | 0.3578 ± 0.0014
119 | AATGCGAA | 0.0358 ± 0.024
120 | AGGGGTGG | 0.147 ± 0.069
121 | AGTCACAT | 0.1318 ± 0.0012
122 | CTGTCAGA | 0.207 ± 0.025
123 | ATCTCACG | 0.29 ± 0.012
124 | AAGAGGTC | -0.128 ± 0.01
125 | CCCCTTTC | -0.132 ± 0.052

Row | Sequence | PBM E-score of 8-mer
126 | ACGACACC | 0.419 ± 0.02
127 | GATTCACC | -0.0546 ± 0.0018
128 | CGAGGGTA | -0.211 ± 0.033
129 | CGCACCGA | 0.0672 ± 0.045
130 | GGTGCCAC | 0.368 ± 0.0043
131 | GTTCACGA | 0.275 ± 0.0011
132 | GAGTGTTA | 0.386 ± 0.021
133 | TGCGACAA | 0.271 ± 0.022
134 | GACCTCGC | 0.0532 ± 0.0042
135 | CTATGAGC | -0.1 ± 0.02
136 | CGTGAGAA | 0.347 ± 0.016
137 | AGCGTCAC | 0.3328 ± 0.0021
138 | CCAGAAGC | -0.0847 ± 0.077
139 | CAGTAACC | 0.048 ± 0.029
140 | GAGTCGAC | 0.107 ± 0.061
141 | ACTGTGAC | 0.237 ± 0.023
142 | CGCGCGAC | 0.284 ± 0.015
143 | ACTCTTTA | 0.0329 ± 0.022
144 | ACACCCCG | 0.35 ± 0.018
145 | TCTCGAAA | -0.0659 ± 0.035
146 | GTCACCTA | 0.392 ± 0.017
147 | CTCTGACA | 0.233 ± 0.019
148 | AACCTTGG | -0.0793 ± 0.032
149 | TCTGTCAA | 0.109 ± 0.046
150 | CAGTGCAG | -0.179 ± 0.024

Row | Sequence | PBM E-score of 8-mer
151 | AAGCGCGC | 0.0762 ± 0.0076
152 | GGTGAGGA | 0.384 ± 0.0073
153 | AGTAATCG | 0.087 ± 0.023
154 | CGGCGCGA | 0.3178 ± 0.00058
155 | ACACAGAA | -0.134 ± 0.016
156 | ACGGTGCG | 0.298 ± 0.024
157 | ACAACCAT | 0.0868 ± 0.041
158 | AACCTGCG | 0.0936 ± 0.029
159 | AGTGCTAA | 0.412 ± 0.015
160 | AAAGTAGC | -0.0267 ± 0.0034
161 | AGCTGTCC | 0.00624 ± 0.016
162 | AACCTATA | -0.123 ± 0.024
163 | AATGTTAA | -0.0502 ± 0.052
164 | CCTCATAA | -0.0692 ± 0.021
165 | CGTGATAA | 0.27 ± 0.036
166 | AGGTGAAC | 0.164 ± 0.025
167 | AGTTCGCC | 0.0613 ± 0.039
168 | ACACCTTA | 0.46892 ± 0.00038
169 | AAGTGCGG | 0.273 ± 0.027
170 | ACTAACAA | 0.152 ± 0.039
171 | CCCCCCCC | -0.0653 ± 0.059
172 | GATTCGCA | 0.327 ± 0.014
173 | AAGGCGCT | 0.306 ± 0.035
